Laboratory results as given in PubChem BioAssay (NCI).
This is part of a sample that, as a whole, favours compounds with a hit. Of some 79,000 tested, about 15% had one in any assay. Active and inactive are the calls of the source. Cut-off read from the data, not from the text of the source: active = growth inhibition above about 70%; inactive = the rest.

How the values were obtained:
[1] = NCI Yeast Anticancer Drug Screen. Data for the rad52 strain (AID 147);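 note: 0% = growth of vehicle-treated control cultures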; settings: S. cerevisiae rad52 mutant growth inhibition, hits give high values
Procedure, shortened: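 Read-out: growth inhibition versus vehicle-treated controls. Cells were a DNA repair-deficient yeast strain treated with compounds.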

[2] = NCI Yeast Anticancer Drug Screen. Data for the wt1 strain (AID 149);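 note: 0% = growth of vehicle-treated wt1 cultures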; settings: S. cerevisiae wt1 strain (SPY 50644) growth inhibition, hits give high values
Procedure, shortened: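 Vehicle-normalised growth inhibition; strain wt1; compound exposure.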

[3] = NCI Yeast Anticancer Drug Screen. Data for the rad50EPP+ strain (AID 151);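 note: 0% = growth of vehicle-treated control cultures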; settings: S. cerevisiae rad50 mutant strain, hits give high values
Procedure, shortened: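 Growth inhibition read against vehicle controls in rad50EPP+ yeast, a strain altered in DNA damage repair, after compound exposure.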

[4] = NCI Yeast Anticancer Drug Screen. Data for the mgt1 strain (AID 153); settings: S. cerevisiae mgt1 mutant growth inhibition, hits give high values
Procedure, shortened: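 mgt1 yeast grown with test compound; read-out is growth inhibition versus vehicle-treated cultures.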

[5] = NCI Yeast Anticancer Drug Screen. Data for the rad50 strain (AID 155);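 note: 0% = growth of vehicle-only cultures of the same strain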; settings: S. cerevisiae rad50 strain growth inhibition, hits give high values
Procedure, shortened: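 A DNA repair-deficient yeast mutant serves as the test organism; compound-induced growth inhibition is calculated against vehicle-treated cells.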

[6] = NCI Yeast Anticancer Drug Screen. Data for the mec2-1 strain (AID 157); settings: S. cerevisiae mec2-1 strain, hits give high values
Procedure, shortened: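 Yeast mec2-1 mutant treated with compound. Readout: growth inhibition vs vehicle controls.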

[7] = NCI Yeast Anticancer Drug Screen. Data for the rad14 strain (AID 159);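 note: 0% = growth of vehicle-treated control cultures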; settings: S. cerevisiae rad14 strain growth inhibition, hits give high values
Procedure, shortened: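 Vehicle-treated cultures served as the baseline for growth inhibition of a DNA repair-mutant yeast strain exposed to each compound.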

[8] = NCI Yeast Anticancer Drug Screen. Data for the sgs1 mgt1 strain (AID 161);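 note: 0% = growth of cultures given vehicle only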; settings: S. cerevisiae sgs1 mgt1 strain, hits give high values
Procedure, shortened: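 Mutant yeast exposed to compound; growth scored against vehicle-only wells.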

[9] = NCI Yeast Anticancer Drug Screen. Data for the CLN2oe strain (AID 163);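 note: 0% = growth of vehicle-only control cultures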; settings: S. cerevisiae CLN2oe strain, hits give high values
Procedure, shortened: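 Read-out: yeast growth inhibition, expressed relative to vehicle-only controls. The strain bears an engineered cell-cycle alteration.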

[10] = NCI Yeast Anticancer Drug Screen. Data for the cln2 rad14 strain (AID 165);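 note: 0% = growth equal to vehicle treated cultures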; settings: S. cerevisiae cln2 rad14 strain, hits give high values
Procedure, shortened: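 cln2 rad14 yeast strain; compound exposure; growth inhibition read vs vehicle controls.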

[11] = NCI Yeast Anticancer Drug Screen. Data for the bub3 strain (AID 167); settings: S. cerevisiae bub3 mutant strain, hits give high values
Procedure, shortened: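 Inhibition values come from growth of compound-treated mutant yeast normalised to vehicle-treated controls.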

[12] = NCI Yeast Anticancer Drug Screen. Data for the wt2 strain (AID 169);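 note: 0% = growth of vehicle-treated yeast cultures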; settings: S. cerevisiae wt2 strain growth inhibition, hits give high values
Procedure, shortened: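 Read-out: growth inhibition versus vehicle-treated control cultures after compound exposure of the yeast strain.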

[13] = NCI Yeast Anticancer Drug Screen. Data for the mlh1 strain (AID 171);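 note: 0% = growth of vehicle-treated control cultures of the same strain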; settings: S. cerevisiae mlh1 strain growth inhibition, hits give high values
Procedure, shortened: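 Read-out: growth inhibition versus vehicle controls. Strain: engineered yeast with a defined DNA repair or cell cycle defect, compound-treated.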

[14] = NCI Yeast Anticancer Drug Screen. Data for the sgs1 strain (AID 173);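 note: 0% = growth of vehicle-only control cultures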; settings: S. cerevisiae sgs1 mutant, hits give high values
Procedure, shortened: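 Read-out: yeast growth inhibition relative to vehicle controls, following compound exposure of a strain with a defined DNA repair/cell cycle alteration.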

[15] = NCI Yeast Anticancer Drug Screen. Data for the mlh1 rad18 strain (AID 175); settings: S. cerevisiae mlh1 rad18 strain growth inhibition, hits give high values
Procedure, shortened: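 Yeast w/ defined DNA-repair lesions; compound exposure; growth vs vehicle controls → % inhibition.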

[16] = NCI Yeast Anticancer Drug Screen. Data for the rad18 strain (AID 177); settings: S. cerevisiae rad18 mutant growth inhibition, hits give high values
Procedure, shortened: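 Readout: growth inhibition vs vehicle controls. Cells: genetically altered yeast strain, DNA repair defect.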

[17] = at 5.0 µM (retest, dose inferred, filed as 0.5)
[18] = at 50.0 µM (retest, dose inferred, filed as 5.0)

Measured: growth inhibition

O=C1NC(=S)NC(=O)C1=Cc1ccc([N+](=O)[O-])o1
inactive: [1]; at 1.2 µM -50% | [1]; at 3.7 µM -58% | [1]; at 11.0 µM -6% | [1]; at 33.0 µM 57% | [2]; at 1.2 µM -18% | [2]; at 3.7 µM -4% | [2]; at 11.0 µM -1% | [2]; at 33.0 µM -1% | [2]; at 100.0 µM 6% | [3]; at 1.2 µM 11% | [3]; at 3.7 µM 23% | [3]; at 11.0 µM 61% | [4]; at 1.2 µM 15% | [4]; at 3.7 µM 20% | [4]; at 11.0 µM 41% | [4]; at 33.0 µM 58% | [5]; at 1.2 µM 12% | [5]; at 3.7 µM 17% | [5]; [17] 25% | [5]; at 11.0 µM 36% | [5]; at 33.0 µM 66% | [5]; [18] 69% | [6]; at 1.2 µM -16% | [6]; at 3.7 µM -20% | [6]; [17] -19% | [6]; at 11.0 µM -12% | [6]; at 33.0 µM 0% | [6]; [18] -4% | [6]; at 50.0 µM 3.2% | [7]; at 1.2 µM 5% | [7]; at 3.7 µM -10% | [7]; at 11.0 µM -7% | [7]; at 33.0 µM 16% | [7]; at 100.0 µM 36% | [8]; [17] 1% | [8]; [18] 36% | [8]; at 50.0 µM 48% | [9]; at 1.2 µM 9% | [9]; at 3.7 µM -1% | [9]; at 11.0 µM 5% | [9]; at 33.0 µM -9% | [10]; [17] 16% | [10]; [18] 35% | [10]; at 50.0 µM 16.7% | [11]; at 1.2 µM 11% | [11]; at 3.7 µM -9% | [11]; [17] 2% | [11]; at 11.0 µM -24% | [11]; at 33.0 µM -28% | [11]; [18] 10% | [11]; at 50.0 µM 4.45% | [11]; at 100.0 µM 53% | [12]; at 1.2 µM -20% | [12]; at 3.7 µM -12% | [12]; at 11.0 µM 2% | [12]; at 33.0 µM -8% | [12]; at 100.0 µM 64% | [13]; at 1.2 µM 15% | [13]; at 3.7 µM 33% | [13]; at 11.0 µM 21% | [13]; at 33.0 µM 41% | [14]; at 1.2 µM -11% | [14]; at 3.7 µM 2% | [14]; at 11.0 µM 10% | [14]; at 33.0 µM 32% | [14]; at 100.0 µM 54% | [15]; [17] -15% | [15]; [18] 2% | [15]; at 50.0 µM 64% | [16]; at 1.2 µM 21% | [16]; at 3.7 µM 16% | [16]; at 11.0 µM 57%
active: [1]; at 100.0 µM 85% | [3]; at 33.0 µM 87% | [3]; at 100.0 µM 92% | [4]; at 100.0 µM 79% | [5]; at 50.0 µM 77.6% | [5]; at 100.0 µM 87% | [6]; at 100.0 µM 87% | [9]; at 100.0 µM 82% | [13]; at 100.0 µM 81% | [16]; at 33.0 µM 83% | [16]; at 100.0 µM 92%

CCc1cccc(C(C)C)c1NC1=C([n+]2ccc(C)cc2)C(=O)c2ccccc2C1=O
inactive: [1]; at 1.2 µM 2% | [1]; at 3.7 µM 5% | [1]; at 11.0 µM 12% | [1]; at 33.0 µM 42% | [2]; at 1.2 µM -2% | [2]; at 3.7 µM -2% | [2]; at 11.0 µM -4% | [2]; at 33.0 µM -3% | [2]; at 100.0 µM 6% | [3]; at 1.2 µM 0% | [3]; at 3.7 µM 7% | [3]; at 11.0 µM 17% | [3]; at 33.0 µM 31% | [3]; at 100.0 µM 38% | [4]; at 1.2 µM 0% | [4]; at 3.7 µM -1% | [4]; at 11.0 µM -1% | [4]; at 33.0 µM 4% | [4]; at 100.0 µM 11% | [5]; at 1.2 µM -2% | [5]; at 3.7 µM 0% | [5]; [17] 37% | [5]; at 11.0 µM 25% | [5]; at 33.0 µM 63% | [6]; at 1.2 µM -1% | [6]; at 3.7 µM -3% | [6]; [17] 10% | [6]; at 11.0 µM 11% | [6]; at 33.0 µM 1% | [6]; [18] 65% | [6]; at 50.0 µM 63.1% | [6]; at 100.0 µM 17% | [7]; at 1.2 µM -1% | [7]; at 3.7 µM 4% | [7]; at 11.0 µM 4% | [7]; at 33.0 µM 5% | [7]; at 100.0 µM 21% | [8]; [17] -3% | [8]; [18] 36% | [8]; at 50.0 µM 41.2% | [9]; at 1.2 µM -3% | [9]; at 3.7 µM -2% | [9]; at 11.0 µM 1% | [9]; at 33.0 µM -2% | [9]; at 100.0 µM 11% | [10]; [17] -6% | [10]; [18] 32% | [10]; at 50.0 µM 12.7% | [11]; at 1.2 µM -8% | [11]; at 3.7 µM -4% | [11]; [17] 5% | [11]; at 11.0 µM 1% | [11]; at 33.0 µM 5% | [11]; [18] 61% | [11]; at 50.0 µM 41.5% | [11]; at 100.0 µM 25% | [12]; at 1.2 µM -2% | [12]; at 3.7 µM -2% | [12]; at 11.0 µM -2% | [12]; at 33.0 µM 1% | [12]; at 100.0 µM 6% | [14]; at 1.2 µM -3% | [14]; at 3.7 µM -3% | [14]; at 11.0 µM -2% | [14]; at 33.0 µM -2% | [14]; at 100.0 µM 18% | [15]; [17] -4% | [15]; [18] 24% | [15]; at 50.0 µM 61.5% | [16]; at 1.2 µM 0% | [16]; at 3.7 µM -3% | [16]; at 11.0 µM 0% | [16]; at 33.0 µM 1% | [16]; at 100.0 µM 17%
active: [1]; at 100.0 µM 83% | [5]; [18] 87% | [5]; at 50.0 µM 89.1% | [5]; at 100.0 µM 81%
